# From PubChem
# Hits are enriched below; roughly 11% of the tested compounds scored in any of these assays.
# PNC inhibitor = inhibitors of perinucleolar compartment assembly. hit rate 3.1% among 140,000. PC3M PTB-GFP, PNC prevalence imaging, 16 h; stronger effect = lower value. activity change (PNC), negative = inhibition, % at 10 µM;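 active = readout at or below -70, meaning at least 70% loss of cells showing the perinucleolar compartment, a nuclear body marking cancer cells; inconclusive = readout between -30 and a set limit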;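 note: plate controls were DMSO wells for no effect and camptothecin positive control wells for full effect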
#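 PC3M cells stably expressing PTB-GFP, 750–1000 cells/well, treated 16 h at 37 °C with compound (23 nl of library stock), in duplicate. After paraformaldehyde fixation and Hoechst stain, imaged at 20x; PNC prevalence scored by image analysis.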
# IMPase Li inh = membrane-permeable IMPase blocker, potentiated with lithium. Potency, µM (highest dose often 59.4 µM), for the others: top-dose activity, negative = IMPase inhibition, hits mostly inhibitors. CHO-M1 cells, IP1 TR-FRET (IP-One), carbachol + lithium. hit rate 0.35% among 210,000. AID 1457; active = well fitted curve in the direction sought with a large enough effect; inconclusive = small, poorly fitted or top-dose-only effect, or another doubt; inactive = no such curve, though single readings can be large; an effect the other way counts as inactive or inconclusive;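 note: IP1 builds up when IMPase is blocked and the TR-FRET signal falls; potency is the fitted concentration of half-maximal effect; plate controls were basal vehicle for no effect and high inhibitor control for full effect; nearly all actives have a fitted effect of over 50% in size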
#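 CHO cells stably expressing M1 receptor (2000/well, cultured 16–30 h) treated 30 min at 37C with compound plus low lithium. Cytosolic IP1 by TR-FRET (665/620 ratio and 620 channel) after 10 min lysis; AC50 by Hill fit.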
# HPGD block = HPGD (human) dehydrogenase inhibition; hit rate 4.3% among 150,000; P15428; purified HPGD, NADH fluorescence kinetic, PGE2 substrate; Potency, µM, for the others: at the highest dose activity change, negative = inhibition, actives largely listed as inhibitors; note: potency is the fitted concentration of half-maximal effect
#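 NADH formation kinetics: reaction with 30 uM PGE2 and 1 mM NAD+ (final), 20 nM enzyme, Tris-HCl pH 8 with Tween 20, after 15 min compound preincubation at room temperature. Fluorescence change, last versus first of five reads.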
# ALOX12 inhib = 12-hLO (ALOX12) enzyme inhibition; P18054; purified 12-hLO, xylenol orange hydroperoxide absorbance; Potency, µM (titrated, usually from 57.1 µM), for the others: at the highest dose activity change, negative = inhibition, hits mostly inhibitors; hit rate 0.12% among 150,000; AID 1452; active = well fitted curve in the direction sought with a large enough effect; inconclusive = small, poorly fitted or top-dose-only effect, or another doubt; inactive = no such curve, though single readings can be large; an effect the other way counts as inactive or inconclusive; note: potency is the fitted concentration of half-maximal effect; nearly all actives have a fitted effect of over 55% in size
# Target sequence (P18054 whole entry, looked up): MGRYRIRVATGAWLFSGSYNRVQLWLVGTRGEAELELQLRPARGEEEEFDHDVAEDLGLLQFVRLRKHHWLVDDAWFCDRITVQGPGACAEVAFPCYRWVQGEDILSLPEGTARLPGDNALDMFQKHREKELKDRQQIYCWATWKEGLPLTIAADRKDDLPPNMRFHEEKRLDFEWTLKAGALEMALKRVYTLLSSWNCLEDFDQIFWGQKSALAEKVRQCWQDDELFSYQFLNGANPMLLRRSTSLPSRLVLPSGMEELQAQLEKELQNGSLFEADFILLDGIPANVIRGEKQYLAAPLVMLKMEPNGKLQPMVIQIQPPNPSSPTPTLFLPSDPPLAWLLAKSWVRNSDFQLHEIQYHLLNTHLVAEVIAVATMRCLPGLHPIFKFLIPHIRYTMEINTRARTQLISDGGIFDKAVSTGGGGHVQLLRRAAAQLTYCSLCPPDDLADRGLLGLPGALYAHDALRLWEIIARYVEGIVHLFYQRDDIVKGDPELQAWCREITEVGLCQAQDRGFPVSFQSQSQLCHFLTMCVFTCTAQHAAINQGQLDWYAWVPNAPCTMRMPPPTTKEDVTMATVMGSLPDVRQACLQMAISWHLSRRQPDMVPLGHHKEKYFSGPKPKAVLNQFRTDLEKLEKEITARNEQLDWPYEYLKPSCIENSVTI
#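 Hydroperoxide formation by human 12-lipoxygenase from 40 uM arachidonic acid was followed colorimetrically via ferric-xylenol orange complex, using the 573/405 nm absorbance ratio. Enzyme concentration was 150 nM, with 30 min reaction at room temperature.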
# IMPase inh = IMPase inhibition in cells. AID 901. inhibition (IP1 accumulation), % at 46.1 µM. CHO-M1 cells, IP1 accumulation, HTRF TR-FRET ratio. P97697. 120,000 tested, under 10 active; active = well fitted curve in the direction sought with a large enough effect in the signal ratio, not every such curve was filed as active; inconclusive = small, poorly fitted or top-dose-only effect, or a change in a side signal; inactive = no such curve, though single readings can be large or run the other way; the % refers to the signal ratio;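 note: cells stimulated with carbachol in lithium chloride buffer; plate controls were DMSO basal wells for no effect and reference inhibitor wells for full effect; higher means more IMPase inhibition seen as more IP1 and lower FRET ratio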
#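 Cellular IMPase inhibition is scored as a rise in cytosolic IP1, detected by competitive TR-FRET between d2-labelled IP1 and a europium anti-IP1 antibody. M1-expressing CHO cells were stimulated with carbachol for 30 min at 37C, with lithium (50 mM LiCl) present in the buffer.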
# ALDH1A1 inh = ALDH1A1 (human) enzyme inhibition | Purified ALDH1A1, NADH fluorescence, propionaldehyde substrate | Potency, µM (highest dose often 75.3 µM), for inactives: at the highest dose activity, negative = inhibition, usual class: inhibitors | hit rate 7.3% among 220,000 | AID 1030;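 note: potency is the fitted concentration of half-maximal effect; plate controls were no enzyme wells and a reference inhibitor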
# Active calls of the source: *; ? = inconclusive; · = no result shown; ! = not confirmed by another sample; [ ] = dose if it differs, or a comment. Unless noted, calls come from the whole dose curve; as a rule, active = well fitted inhibition curve with a large enough effect (not every such curve was filed as active); inconclusive = small, poorly fitted or top-dose-only effect, or another doubt; inactive = no such curve, though single readings can be large or run the other way. Unless noted, % is set by controls: 0 for no effect and ±100 for the full control effect.
SMILES,PNC inhibitor,IMPase Li inh,HPGD block,ALOX12 inhib,IMPase inh,ALDH1A1 inh
COCCNC(=O)C1(CC(C)C)C=CCN1C(=O)c1ccccc1 (centres undefined),·,-10%,-8%,-1%,·,5%
O=c1c(-c2cc(F)cc(F)c2)nc2cnc(N3CCNCC3)nc2n1CCc1ccccc1,·,5%,-29%,4%,·,?
O=C(NCc1cccs1)C(=O)NCC1OCCCN1S(=O)(=O)c1ccccc1 (centres undefined),-90*,-13%,-4%,-2%,·,-1%
Cn1ccc(=S)c2ccccc21,·,?,·,·,·,7.1µM*
O=[N+]([O-])c1ccc(O)c(/C=N/Nc2nc3ccccc3[nH]2)c1,-93*,9%,-17%,1%,0,?
CCOc1ccc2cc(C#N)c(SCC(=O)N3CCOCC3)nc2c1,?,2.8µM*,?,-10%,-20,3.5µM*
COc1ccc(N2C(=O)CC(N(C)CCc3ccc(OC)c(OC)c3)C2=O)cc1 (centres undefined),·,15%,·,·,·,0%
Cc1ccc(CNC(=O)C2CCN(S(=O)(=O)c3ccc(F)cc3)CC2)cc1,·,·,·,·,5,·
Cc1nc(=S)c2ccccc2[nH]1,-29,10%[38.3 µM],-15%,5%,-8,7.1µM*
CCC(C)c1ccc(O[C@@H]2O[C@H](CO)[C@@H](O)[C@H](O)[C@H]2NC(C)=O)cc1 (some centres undefined),·,-1%,-13%,·,·,-22%
O=[N+]([O-])C1=C(Nc2cccc3ccccc23)CS(=O)(=O)C1,-11,18%[38.3 µM],20µM*,-7%,-2,?
O=C(Cn1nnc(-c2ccccc2F)n1)NCCc1ccccc1,-16,-6%[38.3 µM],-25%,2%,0,-9%
O=C1Nc2ccccc2/C1=N\c1sc2c(c1C(=O)Nc1ccccc1)CCCC2,55,1%,-9%,-1%,5,25µM*
CCc1ccc(-c2nc(NC(=O)c3ccc(OCC(=O)Nc4ccc(F)cc4)c(OC)c3)sc2C)cc1,?,7.9µM*,?,-1%,?,?
CCC1=C2CC[C@H]3C(=O)NC(=O)[C@H]3[C@H]2[C@@]2(C)C(=NCCc3c[nH]c4ccccc34)OC(=O)N2C1=O,·,-5%,-5%,-1%,·,-5%
Cc1ccc(-c2csc(=Nc3cccnc3)n2CCCn2ccnc2)cc1C,-10,13%,-9%,-1%,·,?
CCCc1cc(=O)[nH]c(SCc2cc(=O)oc3cc(C)c(C(C)C)cc23)n1,-8,1%,16µM*,0%,·,?
O=C(CCN1CCN(c2ccc(F)cc2)CC1)Nc1ccc(F)cc1,-17,-6%[38.3 µM],-5%,0%,?,-5%
CC(Sc1nnnn1-c1ccccc1)C(=O)Nc1ccc(Cl)cn1 (centres undefined),13,26%[38.3 µM],-12%,-16%,4,5µM*
COc1ccc([N+](=O)[O-])cc1N,·,8%,-10%,-2%,·,-6%
Cc1cccc(Cn2ncc(Cl)c(Cl)c2=O)c1,23,-2%[38.3 µM],-11%,-10%,-1,?
CC(=O)c1c(NCCc2ccccc2)nc(=S)n(-c2ccccc2)c1C,·,8%,·,·,·,-6%
CC(=O)N1CCN(c2nc(-c3ccco3)c3c(c2C#N)CC(C)(C)SC3)CC1,-2,-4%[38.3 µM],?,-9%,16,?
O=C(Cc1cccs1)N1CCCC(c2nc3c(nnn3Cc3cccc(Cl)c3)c(=O)[nH]2)C1 (centres undefined),-11,7%[38.3 µM],6.3µM*,-16%,6,-9%
Oc1ccc(C2=Nn3c(nnc3-c3ccco3)SC2)cc1O,?,61%,14µM*,?,17,8.9µM*
SMILES,PNC inhibitor,IMPase Li inh,HPGD block,ALOX12 inhib,IMPase inh,ALDH1A1 inh
O=C(O)CNC(=S)N(Cc1ccccc1F)C1CCCCC1,·,-10%,·,·,·,?
NC1=NC(=O)/C(=C/c2cn(Cc3ccccc3)c3ccccc23)S1,-9,6%,28µM*,-20%,0,1%
CCN(CC)CCC(=O)NN,·,-6%,·,·,·,6%
CCOC(=O)C1=C(O)C(=O)N(Cc2ccc(C(C)(C)C)cc2)CC1,·,5%,·,·,·,14µM*
O=C(CSc1nnc(-c2ccco2)n1Cc1ccccc1)c1ccccc1,-22,7%[38.3 µM],28µM*,-10%,12,?
CCOC(=O)c1sc(NC(=O)CCN2CCN(CC)CC2)c(C(=O)OCC)c1C,·,14%,·,·,·,10µM*
O=c1[nH]c(/C=C/c2cccc3ccccc23)nc2ccccc12,·,-8%,·,·,·,-7%
CCOc1ccc(C(=O)NCC2CCCO2)cc1 (centres undefined),-2,-1%[38.3 µM],16µM*,-4%,4,5%
CSc1nsc(/C=C/Nc2ccc(C)cc2)c1C#N,-11,-16%[38.3 µM],14µM*,-30%,-5,7.5µM*
COc1ccc(C(=O)c2ccccc2)c(O)c1,-16,11%[38.3 µM],16µM*!,-5%,-2,32µM*!
COc1ccc2[nH]cc(CCNc3ncncc3-c3ccc(C(=O)N(C)C)cc3)c2c1,·,6%,·,·,·,7%
Nc1ccc(O)c2c(=O)cc(-c3ccccc3Cl)oc12,?,-1%,-24%,-5%[0.00818 µM],·,7%
C/C(=N\NS(=O)(=O)c1ccc(C)c([N+](=O)[O-])c1)c1cccs1,·,-2%,·,·,·,32µM*
O=C(CSc1nnc(-c2cccs2)o1)N1CCOCC1,-21,7%[38.3 µM],-21%,2%,2,-4%
CC(C)[C@](N)(C(=O)O)c1ccccc1,·,-3%,-5%,2%[11.4 µM],·,-14%[13.5 µM]
